Test in all cases: glycan array binding signal (z-score within array); higher = stronger binding
What all share (settings): glycan notation: IUPAC condensed, linker removed

The target in assay [1] is Fuc(a1-2)Gal(b1-3)GlcNAc. An outline of the steps: (§1)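 The binding signal is a Z-score computed within each array. Data were drawn from 3228 arrays in the Consortium for Functional Glycomics database, restricted to those with a known protein sequence. Scores were averaged over arrays of the same protein sequence at different concentrations or buffers, and over linkers, and negative values can be taken as non-binding.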

In assay [2] the target is Fuc(a1-2)[Gal(a1-4)]Gal(b1-4)GlcNAc. An outline of the steps: as §1
The target in assay [3] is Fuc(a1-2)[GalNAc(a1-3)]Gal(b1-4)Glc. An outline of the steps: as §1
Assay [4] has as its target Fuc(a1-2)[GalNAc(a1-3)]Gal(b1-4)GlcNAc. An outline of the steps: as §1
In assay [5] the target is Fuc(a1-2)[GalNAc(b1-3)]Gal. An outline of the steps: as §1
Assay [6] addresses Gal(a1-2)Gal. An outline of the steps:
as §1

For assay [7], the target named is Gal(a1-3)Gal(b1-4)Glc. An outline of the steps: as §1
Assay [8] deals with Gal(a1-3)Gal(b1-4)[Fuc(a1-3)]GlcNAc. An outline of the steps: as §1
In assay [9] the target is Gal(a1-3)[Gal(a1-4)]Gal(b1-4)GlcNAc. In outline: as §1
Assay [10] deals with Gal(a1-4)GlcNAc. In outline: as §1
In assay [11] the target is Gal(a1-6)Glc. An outline of the steps: as §1
In assay [12] the target is Gal(b1-3)Gal. An outline of the steps: as §1
The target of assay [13] is Gal(b1-4)GlcNAc(b1-6)Gal(b1-4)GlcNAc(b1-6)GalNAc. In outline:
as §1

Assay [14] addresses Glc(a1-4)Glc. In outline:
as §1

Assay [15] deals with GlcA(b1-3)Gal. An outline of the steps:
as §1

Assay [16] concerns the target GlcNAc(a1-3)Gal(b1-4)GlcNAc. An outline of the steps:
as §1

For assay [17], the target named is Man(a1-2)Man(a1-2)Man(a1-6)[Man(a1-3)]Man. An outline of the steps: as §1
In assay [18] the target is Man(a1-2)Man(a1-3)Man. An outline of the steps: as §1
The target in assay [19] is Man(a1-2)Man(a1-3)[Man(a1-2)Man(a1-6)]Man(a1-6)[Man(a1-2)Man(a1-2)Man(a1-3)]Man(b1-4)GlcNAc(b1-4)GlcNAc. In outline: as §1
Assay [20] deals with Man(a1-2)Man(a1-6)[Man(a1-3)]Man(a1-6)[Man(a1-2)Man(a1-2)Man(a1-3)]Man(b1-4)GlcNAc(b1-4)GlcNAc. An outline of the steps: as §1
The target of assay [21] is Neu5Ac(a2-3)Gal(b1-3)[Neu5Ac(a2-6)]GalNAc. In outline:
as §1

The target of assay [22] is Neu5Gc(a2-3)Gal(b1-4)Glc. In outline: as §1
In assay [23] the target is Fuc(a1-2)Gal(b1-3)[Fuc(a1-4)]GlcNAc. An outline of the steps:
as §1

Assay [24] has as its target Fuc(a1-2)Gal(b1-4)GlcNAc. In outline:
as §1

The target in assay [25] is Fuc(a1-2)[GalNAc(a1-4)]Gal(b1-4)GlcNAc. In outline: as §1
The target in assay [26] is Gal(a1-3)Gal(b1-4)GlcNAc. In outline:
as §1

Assay [27] deals with Gal4S(b1-4)GlcNAc. In outline: as §1
The target in assay [28] is GalNAc(a1-3)Gal. An outline of the steps: as §1
For assay [29], the target named is GlcNAc(a1-6)Gal(b1-4)GlcNAc. An outline of the steps: as §1
The target of assay [30] is Kdn(a2-3)Gal(b1-4)GlcNAc. In outline: as §1
Assay [31] has as its target Man(a1-3)[Man(a1-6)]Man. An outline of the steps:
as §1

Assay [32] addresses Man(a1-3)[Man(a1-6)]Man(b1-4)GlcNAc(b1-4)GlcNAc. In outline: as §1
Assay [33] addresses Neu5Ac(a2-3)Gal(b1-4)GlcNAc(b1-3)Gal(b1-4)GlcNAc. An outline of the steps: as §1
In assay [34] the target is Neu5Ac(a2-8)Neu5Ac(a2-3)[GalNAc(b1-4)]Gal(b1-4)Glc. An outline of the steps: as §1
The target in assay [35] is Neu5Ac(a2-8)Neu5Ac(a2-8)Neu5Ac. An outline of the steps: as §1
Assay [36] concerns the target Neu5Ac9Ac(a2-6)Gal(b1-4)GlcNAc. An outline of the steps:
as §1

The text below walks through data of the supplement of paper PMC8728848.

The entries come from a sample that favours the strongest signals as a whole.

B1: PA-IL (Pseudomonas aeruginosa) (protein)
chain: AWKGEVLANNEAGQVTSIIYNPGDVITIVAAGWASYGPTQKWGPQGDREHPDQGLICHDAFCGALVMKIGNSGTIPVNTGLFRWVAPNNVQGAITLIYNDVPGTYGNNSGSFSVNIGKDQS
Regarding B1, the “glycan array binding signal (z-score)” value in [1] is -0.365; in assay [2], 3.69; in assay [3], 0.183; in [4] it was 0.174; in [5] it was -0.363; in assay [6], 4.77. Moreover, the “glycan array binding signal (z-score)” value is 3.73 in assay [7]; 4.11 in [8]; 3.92 in [9]; 3.15 in [10]; 1.53 in assay [11]; -0.271 in assay [12]. Also, the “glycan array binding signal (z-score)” value in [13] was 0.234; in assay [14], -0.365; in [15], -0.365; in assay [16], -0.365; in [17], -0.365; in [18], -0.365. In addition, the “glycan array binding signal (z-score)” value in [19] is -0.357; in assay [20] it was -0.364; in [21] it was -0.365; in [22], -0.364.

B2: CV-IIL (Chromobacterium violaceum) (protein)
chain: AQQGVFTLPARINFGVTVLVNSAATQHVEIFVDNEPRAAFSGVGTGDNNLGTKVINSGSGNVRVQITANGRQSDLVSSQLVLANKLNLAVVGSEDGTDMDYNDSIVILNWPLG
Regarding B2, the “glycan array binding signal (z-score)” value in assay [1] was 2.67; in assay [23] it was 2.2; in assay [24], 2.98; in assay [2], 1.68; in [25], 1.2; in [26], -0.501. Further, the “glycan array binding signal (z-score)” value in assay [10] was -0.501; in assay [27], -0.501; in [28], -0.502; in assay [14] it was -0.49; in assay [29] it was -0.501; in assay [30], -0.502. The “glycan array binding signal (z-score)” value in [18] is 1.55; in assay [31] it was 2.82; in assay [32], 2.82; in assay [33] it was -0.498; in assay [34] it was -0.501; in assay [35], -0.501. Besides, the “glycan array binding signal (z-score)” value in [36] is -0.502.
